Compound activity from PubChem.
PLCg1 inh = PLC-gamma1 (human) inhibition, primary screen; purified PLC-gamma1, fluorogenic substrate, fluorescence; inhibition, % at 12.2 µM; hit rate 0.84% among 370,000; AID 720700; in the data active = inhibition above about 9.5%
ADAM17 inh = inhibitors of human ADAM17. AID 720648. P78536. recombinant ADAM17, EDANS/DABCYL FRET peptide cleavage. hit rate 0.83% among 370,000. inhibition, % at 6.95 µM;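 active = inhibition above the mean of compounds lying between control limits plus 3 SD, set per campaign, cut at about 8.5% in these data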
proKLK7 act = proKLK7 (human) activation, primary screen; hit rate 0.9% among 370,000; purified proKLK7, EDANS-DABCYL substrate fluorescence; 100% is mature enzyme control, 0% vehicle; activation, % at 7 µM;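 active = activation above the mean of all tested compounds plus 3 SD, computed per campaign excluding outliers beyond control limits, cut at about 13% in these data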
PLCb3 inh = PLC-beta3 (human) inhibition, primary screen | Purified PLC-beta3, fluorogenic substrate, fluorescence | hit rate 0.18% among 370,000 | inhibition, % at 12.2 µM | Q01970 | AID 720704
ADAM10 inh = inhibitors of human ADAM10; O14672; hit rate 0.62% among 370,000; recombinant ADAM10, EDANS/DABCYL FRET peptide cleavage, 3 h; inhibition, % at 7 µM; AID 720582;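 active = inhibition above a per-campaign cutoff equal to the mean of compounds falling between control-based bounds plus 3 SD, cut at about 20% in these data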
Target sequence (O14672 214-748 limits assumed): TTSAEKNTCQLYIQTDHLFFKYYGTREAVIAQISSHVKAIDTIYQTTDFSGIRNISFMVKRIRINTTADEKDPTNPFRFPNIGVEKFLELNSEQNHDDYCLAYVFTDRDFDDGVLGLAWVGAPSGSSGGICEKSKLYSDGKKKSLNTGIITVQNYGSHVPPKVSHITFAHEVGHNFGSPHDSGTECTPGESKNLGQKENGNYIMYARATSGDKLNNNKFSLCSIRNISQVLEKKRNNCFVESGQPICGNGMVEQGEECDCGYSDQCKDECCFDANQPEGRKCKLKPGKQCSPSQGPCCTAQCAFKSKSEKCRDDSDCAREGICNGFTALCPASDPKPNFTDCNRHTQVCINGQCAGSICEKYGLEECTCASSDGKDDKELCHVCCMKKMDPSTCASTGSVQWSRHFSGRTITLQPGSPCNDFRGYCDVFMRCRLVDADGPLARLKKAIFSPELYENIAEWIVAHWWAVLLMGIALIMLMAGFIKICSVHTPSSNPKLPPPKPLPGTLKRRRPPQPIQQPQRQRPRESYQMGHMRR
PLCg1 ctr = counter-screen for PLC-beta3 inhibitors: inhibitors of human PLC-gamma1. shares compounds with PLCg1 inh. purified PLC-gamma1, fluorogenic substrate, fluorescence. inhibition, % at 12.3 µM. hit rate 3.1% among 3,300; in the data active = inhibition above about 9.5%
PLCbeta3 conf = confirmation of human PLC-beta3 inhibitors | shares compounds with PLCg1 inh | inhibition, % at 12.3 µM | AID 743261 | purified PLC-beta3, fluorogenic substrate fluorescence | hit rate 1% among 3,300
Numbers stand for hits; - = inactive; . = no result given. The list is not random: actives were taken first. Their share in the collection is about 2.9%. Rule as the data show it, unless noted: active = inhibition above about 11%; inactive = the rest.

SMILES	PLCg1 inh	ADAM17 inh	proKLK7 act	PLCb3 inh	ADAM10 inh	PLCg1 ctr	PLCbeta3 conf
CCOc1ccc(/C=C/C(=O)Nc2ccc(OC)cc2[N+](=O)[O-])cc1	-	-	-	11	-	-	-
Cc1cc(C)c2c(=O)[nH]n(C3CC(C)N(C)CC3C)c2n1 (stereo not drawn)	9.7	-	-	-	-	-	-
Clc1ccc(OCCOCCN2CCCCC2)c(Br)c1	11	-	-	-	-	-	-
Cn1c(=O)c2[nH]c(SCC(=O)NCCc3cccc(F)c3)nc2n(C)c1=O	-	-	-	-	-	.	.
COc1ccc(Cc2nnc(NC(=O)C3CC(=O)N(c4ccc(OC)cc4)C3)s2)cc1 (stereo not drawn)	-	-	-	-	-	.	.
Cc1cc(NC(=O)CSc2cn(CC(=O)N(C(C)C)C(C)C)c3ccccc23)no1	12	-	-	-	-	-	-
c1ccc(Nc2nc(N3CCOCC3)nc(N3CCOCC3)n2)cc1	-	-	-	-	-	.	.
CCC(C)(c1nnnn1-c1c(C)cccc1C)N(N=O)c1ccccc1Cl (stereo not drawn)	10.8	-	-	-	-	-	-
COc1ccc(NC(=O)c2nn(C)cc2[N+](=O)[O-])cc1	-	-	-	-	-	.	.
COc1ccc(NC(=O)CN(C)C2CCCCC2)c([N+](=O)[O-])c1	12.0	-	-	-	-	-	-
CCc1c(C)c(C#N)c2nc3ccccc3n2c1N(C)C	-	-	-	-	-	.	.
O=C(CSc1nc2c(c(C(F)(F)F)n1)CCc1ccccc1-2)NCc1ccccc1	-	-	-	-	-	.	.
CC(=O)O[C@@H]1C[C@@]2(C)[C@@H](CC[C@H]2[C@@H](C)/C=C\CC(C)C)C2=C[C@@H](O)[C@@]3(O)C[C@@H](O)[C@H](O)C[C@]3(CO)[C@]21O	-	-	-	-	-	.	.
CC1CCCN(CC(=O)Nc2ccc(S(=O)(=O)N3C(C)CCCC3C)cc2)C1 (stereo not drawn)	-	-	-	-	-	.	.
O=C(CCc1ccccc1)N[C@H]1[C@@H](OC(=O)c2ccc([N+](=O)[O-])cc2)CCC[C@]12C(=O)N(Cc1ccccc1)c1ccccc12	-	-	-	-	-	.	.
Cc1ccc(C2CC(c3ccc(Cl)cc3)=NNC2=O)cc1 (stereo not drawn)	-	-	-	-	-	.	.
CCN(CC)C(=O)c1sc(NC(=O)c2ccc(C)c([N+](=O)[O-])c2)c(C#N)c1C	11.2	-	-	-	-	-	-
COc1ccc(OC)c(S(=O)(=O)NC(=O)C2(C)CCN2C(=O)Cc2ccccc2Cl)c1 (stereo not drawn)	-	-	-	-	-	.	.
Cn1cc(C(=O)NC2C3CC4CC(C3)CC2C4)cn1 (stereo not drawn)	12	-	-	-	-	-	-
O=C(COc1ccc(F)cc1Br)Nc1ccccc1N1CCOCC1	-	-	-	-	-	.	.
CCOc1ccc(N2CC(C(=O)Nc3nnc(Cc4ccc(OC)cc4)s3)CC2=O)cc1 (stereo not drawn)	16	-	-	-	-	-	-
O=C(Nc1cccc(F)c1)c1ccc(S(=O)(=O)N2CCOCC2)cc1	10	-	-	-	-	-	-
Cc1ccc(S(=O)(=O)N(C)CCCC(=O)N2CCN(C=O)CC2)cc1	10	-	-	11	-	-	-
Cn1cc(CN2CCC(C(=O)NC(c3ccc(-c4ccccc4)cc3)c3cnccn3)CC2)c2ccccc21 (stereo not drawn)	12	-	-	-	-	-	-
COc1cc(CNCc2ccccc2)cc(Cl)c1OC	-	-	-	-	-	.	.
SMILES	PLCg1 inh	ADAM17 inh	proKLK7 act	PLCb3 inh	ADAM10 inh	PLCg1 ctr	PLCbeta3 conf
O=C(NNC(=O)c1ccncc1)Nc1ccccc1	-	-	-	-	-	.	.
COC(=O)C[C@@H]1CC[C@@H](NC(=O)Nc2cc(F)ccc2F)[C@@H](CO)O1	-	-	-	-	-	.	.
CC(C)=CCN1CCN(Cc2cc(CC(C)C)n[nH]2)CC1CCO (stereo not drawn)	9.6	-	-	-	-	-	-
CCOC(=O)c1c(NC(=O)C2CCCN(S(=O)(=O)c3ccc(C)cc3)C2)sc2c1CCCC2 (stereo not drawn)	14.8	-	-	-	-	-	-
CC(NC(=O)CCn1nc(-c2ccc(Cl)cc2)ccc1=O)c1ccccc1 (stereo not drawn)	10	-	-	-	-	-	-
O=C(NNC(=O)c1ccncc1)Nc1ccc(N=Nc2ccccc2)cc1	11.6	-	-	-	-	-	-
Cc1cc(NC(=O)C2CC(c3ccc(Cl)cc3)=NO2)no1 (stereo not drawn)	-	-	-	12.0	-	-	-
Cc1ccc(NC(=O)c2nn(C34CC5CC(CC(C5)C3)C4)cc2[N+](=O)[O-])cc1	12	-	-	14	-	-	11
